Assay outcomes from PubChem.
An excerpt weighted towards active compounds, which were near 3.3% of everything screened.
LmPK inh: inhibitors of Leishmania mexicana pyruvate kinase | Q27686 | purified LmPK, Kinase-Glo ATP luminescence, 1 h | Potency, µM (series often up to 57.5 µM), for inactives: top-dose activity change, negative = inhibition, usual class: inhibitors | 290,000 tested, 0.37% active | AID 1721; also: % is scaled to controls: 0 for no effect and ±100 for the full control effect
Target sequence (Q27686 whole entry, looked up): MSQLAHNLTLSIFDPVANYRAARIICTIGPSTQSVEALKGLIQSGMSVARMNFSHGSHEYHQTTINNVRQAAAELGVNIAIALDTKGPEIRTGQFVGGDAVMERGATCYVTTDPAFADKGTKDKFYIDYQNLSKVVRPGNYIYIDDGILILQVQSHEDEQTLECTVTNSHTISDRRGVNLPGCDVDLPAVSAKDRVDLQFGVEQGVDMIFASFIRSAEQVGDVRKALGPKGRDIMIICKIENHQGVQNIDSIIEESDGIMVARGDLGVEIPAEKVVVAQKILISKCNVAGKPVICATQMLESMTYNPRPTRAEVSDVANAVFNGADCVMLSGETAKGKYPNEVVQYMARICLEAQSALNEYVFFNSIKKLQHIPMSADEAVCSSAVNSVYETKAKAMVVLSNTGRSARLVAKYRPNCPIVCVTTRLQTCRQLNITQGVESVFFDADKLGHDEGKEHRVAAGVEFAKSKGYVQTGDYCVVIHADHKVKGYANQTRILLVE
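qHTS format; LmPK 0.1 nM; substrates PEP 0.5 mM and ADP 0.1 mM. One-hour room-temperature incubation, then coupled luciferase luminescence; 0.5 nM enzyme wells mark activation.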
SARS PLpro yeast: SARS-CoV PLP inhibition in yeast; S. cerevisiae expressing SARS-CoV PLpro, growth rescue; Potency, µM (series often up to 32.9 µM), for the others: at the top dose activity, positive = growth rescue, most hits filed as activators; 330,000 tested, 0.19% active; calls by dose curve; also: 0% is about no effect; nearly all actives have a fitted effect of over 55% in size
Sm TGR inh: blocks Schistosoma mansoni thioredoxin glutathione reductase; 360,000 tested, 3% active; AID 485364; Potency, µM (highest dose often 114 µM), inactives show at the highest dose activity change, negative = inhibition, hits mostly inhibitors; purified TGR, DTNB reduction, TNB absorbance 405 nm; also: % is scaled to controls: 0 for no effect and ±100 for the full control effect; nearly all actives have a fitted effect of over 60% in size
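TGR 20 nM + NADPH 100 uM (dispensed conc.), cpd preinc 15 min RT; start with NADPH (500 uM addition) then DTNB (15 mM addition). Kinetic TNB absorbance, 405 nm filter. Four-parameter Hill fit across titration.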
RE007 growth inh: less growth of the S. pombe RE007 Vpr strain; S. pombe RE007 Vpr strain, BacTiter-Glo ATP luminescence, 24 h; Potency, µM (series often up to 92.2 µM), for the others: at the highest dose activity change, negative = less growth, usual class: inhibitors; 360,000 tested, 0.21% active; AID 651644; active = well fitted falling curve with a large enough effect; inconclusive = small, poorly fitted or top-dose-only effect; inactive = no such curve, though single readings can be large or run the other way; also: % is scaled to controls: 0 for no effect and ±100 for the full control effect; nearly all actives have a fitted effect of over 50% in size
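Fission yeast RE007 carrying one integrated HIV-1 vpr copy, seeded at OD 0.01 in PMG+AL medium with 23 nL pinned compound. Grown 24 h at 30 degrees; viability read by BacTiter-Glo luminescence after 5 min.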
TbPYK inhibitor: inhibitors of Trypanosoma brucei pyruvate kinase; Potency, µM (series often up to 76.8 µM), for the others: at the top dose activity, negative = inhibition, actives largely listed as inhibitors; AID 624173; 410,000 tested, 0.12% active; Q57TT1; TbPYK enzyme, Kinase-Glo Plus ATP luminescence, 45 min; also: % is scaled to controls: 0 for no effect and ±100 for the full control effect; nearly all actives have a fitted effect of over 50% in size
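Luminescence from Kinase-Glo Plus, added after a 45-minute room-temperature reaction, served as the end-point read-out. The enzyme and substrate were preincubated with compound before ADP (130 uM final) initiated turnover. Concentration-effect curves came from normalized qHTS data.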
NS1 inh: influenza NS1 inhibition; Potency, µM (top dose mostly 46.1 µM), for the others: at the highest dose activity, positive = more growth; 270,000 tested, 0.4% active; calls by dose curve; also: actives are rising curves; nearly all actives have a fitted effect of over 50% in size
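S. cerevisiae expressing influenza A NS1, grown in glucose, washed, then diluted 1:100 into pH 6.0 -URA galactose medium with 23 nl compound. Growth recovery read as OD600; NS1-free strain serves as control.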
The depositor's hits bear a star; ? = inconclusive; . = no result given; [ ] = another dose, or the depositor's remark. Unless noted, calls follow the shape of the dose curve; as a rule, active = well fitted curve in the direction sought with a large enough effect; inconclusive = small, poorly fitted or top-dose-only effect, or another doubt; inactive = no such curve, though single readings can be large; an effect the other way counts as inactive or inconclusive. Potency is read from the fitted curve at half-maximal effect.

SMILES	LmPK inh	SARS PLpro yeast	Sm TGR inh	RE007 growth inh	TbPYK inhibitor	NS1 inh
CC(C)OC(=O)CSc1nc(N)c(C#N)c(-c2ccco2)c1C#N	2.1%	-8.0%	39.8µM*	-5.4%	-6.5%	20.5%
COc1cccc(CCc2ccccc2OCC(CN(C)C)OC(=O)CCC(=O)O)c1 (stereo unspecified)	.	.	.	.	-3.9%	.
CCCn1c(CN2CCN(C(=O)c3ccco3)CC2)nc2cc(S(=O)(=O)N(C)C)ccc21	.	2.1%	28.2µM*	6.3%	2.6%	.
Cn1cccc1/C=C1\C(=O)NC(=O)N(Cc2ccco2)C1=O	26.3%	1.7%	39.8µM*	-5.0%	-7.3%	.
COc1ccc2c(Sc3ccccc3)c(C(=O)NCCc3ccc(Cl)cc3)[nH]c2c1	.	.	6.3%	.	-7.4%	.
CCN1CCOC(=O)C1CC(=O)Nc1ccccc1C(F)(F)F (stereo unspecified)	.	.	10µM*	.	-0.4%	.
Cc1ccc(NC(=S)NCC23C=CC(O2)C2C(=O)N(c4ccc(C)cc4)C(=O)C23)cc1 (stereo unspecified)	1.9%	-85.1%	5.01µM*	8.91µM*	-13.0%	-26.5%
CC(=O)c1cc2c(cc1NC(=O)CCn1cccc1)OCO2	3.9%	-8.4%	35.5µM*	-13.0%	-4.0%	-11.5%
CCCCc1nc2n[nH]c(N)c2c2c1CSC(C)(C)C2	7.4%	-7.3%	3.9%	0.2%	-5.5%	11.2%
CCOC(=O)N1C(=O)[C@](c2ccc(Cl)cc2)(C(C)C)N1C(=O)OCC	-4.3%	-16.6%	17.8µM*	-1.8%	-11.7%	-65.2%
O=C(/C=C/c1ccncc1)c1ccc2c(c1)OCCO2	-15.9%	-6.2%	44.7µM*	-23.8%	-5.9%	-4.6%
Cc1ccccc1C(=O)N(Cc1ccc(N(C)C)cc1)Cc1ccco1	.	.	2.5%	.	-5.4%	.
NCCNC(=S)S	.	.	.	.	.	-30.2%
O=[N+]([O-])c1ccc(/C=N/N=C/c2ccc([N+](=O)[O-])o2)o1	6.3%	-20.3%	10µM*	?	1.8%	.
CCN1CCN(C(=O)CS(=O)Cc2nc(-c3cccc(C)c3)oc2C)CC1 (stereo unspecified)	-2.1%	-3.1%	39.8µM*	-17.2%	3.5%	2.8%
COc1ccc(NC(=O)CSc2nc3c(cc2C#N)CN(C)CC3)cc1	1.1%	.	79.4µM*	-11.8%	4.6%	-8.7%
O=C(NCC(c1ccco1)N1CCOCC1)c1ccc([N+](=O)[O-])cc1 (stereo unspecified)	-10.0%[11.5 µM]	-2.3%	3.98µM*	3.3%	0.4%	.
O=C(NCC(=O)N(Cc1cccs1)C(C(=O)NC1CCCCC1)c1ccncc1)c1ccco1 (stereo unspecified)	-0.4%	17.8%	44.7µM*	-1.3%	-0.5%	-7.3%
CSc1ccc(/C=C/c2nc3ccccc3n2S(=O)(=O)c2ccc(Br)cc2)cc1	.	.	11.2%	.	-24.3%	.
Cc1ccc(C(=O)C2=C(O)C(=O)N(Cc3ccco3)C2c2ccc(N(C)C)cc2)o1 (stereo unspecified)	-10.5%	5.0%	-22.9%	3.5%	-5.1%	?
Cc1ccc(-c2noc(-c3nnn(CC(=O)Nc4cccc(C(F)(F)F)c4)c3N)n2)cc1	.	.	18.0%	.	1.3%	.
Cc1onc(C(=O)NCCc2ccccc2)c1[N+](=O)[O-]	-0.4%	-1.1%	?	10.8%	5.4%	4.2%
O=C(NCCCc1nc2ccccc2n1Cc1ccccc1Cl)c1ccco1	.	.	-0.3%	.	-3.0%	.
O=C(CN1C(=O)NC(Cc2ccccc2)C1=O)Nc1ccccc1F (stereo unspecified)	.	5.4%	1.9%	1.3%	0.0%	.
CCOC(=O)c1ccc(NC(=O)C(CC)Sc2nc3ncccc3[nH]2)cc1 (stereo unspecified)	.	.	0.8%	.	3.5%	.
SMILES	LmPK inh	SARS PLpro yeast	Sm TGR inh	RE007 growth inh	TbPYK inhibitor	NS1 inh
CCCCC/C=C\C/C=C\CCCCCCCC(=O)O	.	.	.	.	1.5%	.
COc1cccc(C=C2Cc3ccccc3C2=O)c1	.	.	.	?	0.1%	.
O=C(OCc1cc(=O)n2c(n1)sc1ccccc12)c1ccc(O)cc1	3.1%	-5.5%	-2.4%	11.0%	-2.1%	0.0%
CC1=C/C(=C(/c2cc(C)c(O)c(Br)c2)c2ccccc2S(=O)(=O)O)C=C(Br)C1=O	20µM*	6.2%	44.7µM*	?	?	-0.5%
N#Cc1ccc(C(=O)Nc2ccc(Cl)c(-c3nc4cc(Cl)ccc4o3)c2)c(F)c1	.	.	-5.1%	.	0.9%	.
CCOc1cc(CNc2ccc3c(c2)CCC3)ccc1O	-2.4%	3.4%	?	-11.8%	-6.3%	-5.3%
COc1ccccc1CNC(=O)c1ccc(CS(=O)Cc2cccc(Cl)c2)o1 (stereo unspecified)	5.9%	4.1%	22.4µM*	-8.1%	3.3%	-7.3%
CCCCCn1c(CCCNC(=O)c2cccc(C)c2)nc2ccccc21	.	.	6.3%	.	-0.5%	.
ClC1=C(Cl)[C@]2(Cl)[C@@H]3[C@@H]4C[C@@H]([C@H]5O[C@@H]45)[C@@H]3[C@@]1(Cl)C2(Cl)Cl	.	.	.	.	4.4%[157 µM]	.
CCN1CCc2nc(N)oc2CC1	.	.	5.62µM*	-1.1%[18.4 µM]	4.0%	-3.1%
COc1c(C)cccc1C(=O)Nc1cccc2ccc(C)nc12	.	.	-2.8%	.	0.0%	.
O=C(CCl)N1CCN(C(=O)C2COc3ccccc3O2)CC1 (stereo unspecified)	.	4.0%	.	-1.3%	-7.0%	.
CCSc1nnc(NC(=O)C(C)C)s1	8.2%	11.7%	0.0%	-0.5%	-2.9%	5.8%
